Screens (PubChem BioAssay)
In the library only some 4.1% were active in any assay of this set; here they are far more common.
DAX1 inh-1: DAX1 (NR0B1) inhibition, primary screen. HEK293T StAR-luciferase reporter, SF-1/DAX-1 repression relief. inhibition, % at 6.8 µM. 1.1% of 370,000 active. AID 652010;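 active means inhibition above the mean over all tested compounds plus 3 SD, cut at about 3.6% in these data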;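 further: higher inhibition means more luminescence from relief of DAX-1 repression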
hcDAF12 agonist: H. contortus DAF-12 activation, primary screen. HEK293 hcDAF-12 lit1-tk-luc reporter, luminescence; 0% DMSO, 100% Δ7-dafachronic acid. activation, % at 6.8 µM. 1.4% of 370,000 active. AID 652067;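 active means activation above the mean of all tested compounds plus 3 SD, cut at about 5.5% in these data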
DAX1 inh-2: inhibits human nuclear receptor DAX1; P51843; HEK293 Gal4-DAX1 luciferase reporter, luminescence; 0.99% of 340,000 active; inhibition, % at 6.75 µM;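 active means inhibition above the mean over all tested compounds plus 3 SD, cut at about 4.2% in these data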;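 further: inhibition shows as a rise in luminescence from relieved DAX1 repression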
Target sequence (P51843 207-470 limits assumed): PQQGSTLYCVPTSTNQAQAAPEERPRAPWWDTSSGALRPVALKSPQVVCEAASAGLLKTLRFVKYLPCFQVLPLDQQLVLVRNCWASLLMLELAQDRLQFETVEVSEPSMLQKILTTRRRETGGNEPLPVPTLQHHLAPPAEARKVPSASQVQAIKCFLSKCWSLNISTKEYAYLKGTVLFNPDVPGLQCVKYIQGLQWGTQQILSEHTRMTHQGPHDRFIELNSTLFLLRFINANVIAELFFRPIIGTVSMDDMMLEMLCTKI
hgDAF12 agonist: hgDAF-12 agonism, primary luciferase screen; AID 687014; HEK293 GAL4-hgDAF12 UAS-luciferase reporter, agonist luminescence; normalized to butyrate control; 1.8% of 370,000 active; activation, % at 6.8 µM;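 active means activation above a cutoff set at the mean of all screened compounds plus 3 SD, cut at about 10% in these data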
ssDAF-12 act: activates DAF-12 receptor from parasite S. stercoralis; activation, % at 6.8 µM; 1% of 370,000 active; HEK293 ssDAF-12/GRIP1 lit1-tk-luc reporter, luminescence; % of 3 µM dafachronic acid response;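 active means activation above the mean over all tested compounds plus 3 SD, cut at about 0.9% in these data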
Each line names hits and unclear results; the compound was inactive in the other large screens.

CCCCCN1CCCCC(NC(=O)C2CCCCC2)C1=O (configuration not stated)	none (no result: DAX1 inh-2)
CNC(=S)N/N=C/c1c(C)nn(-c2ccccc2)c1Cl	none
O=C(NCCc1ccccc1)OCc1cn(-c2ccc(F)c(F)c2)nn1	none (no result: DAX1 inh-2)
COc1ccc(CNC(=O)Cc2csc(Nc3nc(=S)[nH]c4ccccc34)n2)cc1	ssDAF-12 act 1.0
O=C(NCc1ccc(F)cc1)C1CC(=O)N(Cc2ccco2)C1 (configuration not stated)	none
Cc1c(C(=O)Nc2cc(F)cc(F)c2)cnn1-c1ccccc1	none
O=C(Nc1nnc(-c2ccccc2Cl)o1)c1ccco1	none
CN(CC(=O)Nc1ccc(F)cc1)C(=O)CSc1nncs1	DAX1 inh-1 3.9
Cc1ccc(C(=O)Nc2ccc(N3CCCCC3)cc2)cc1	none
Cc1cc(NC(=S)NC(=O)/C=C/c2ccc(S(=O)(=O)N3CCOCC3)cc2)ccc1Br	ssDAF-12 act 3.9
Cc1onc(-c2ccccc2Cl)c1NC(=O)NCc1cccs1	none
Clc1nn2cnnc2c2ccccc12	DAX1 inh-2 6.2
CCN(Cc1cc(=O)[nH]c2ccccc12)C(=O)C(C)C	ssDAF-12 act 0.9
O=C(CN1CCc2ccccc21)Nc1ccc2c(c1)OCCCO2	none
Cn1cnc(S(=O)(=O)N2CCN(c3ccc(Cl)cc3)CC2)c1	none
O=c1cc(-c2ccccc2)c2c([nH]1)CCCC2	hcDAF12 agonist 5.7
N#Cc1cccc(NC(=O)COC(=O)CCc2ccc(S(=O)(=O)N3CCOCC3)cc2)c1	none
C=CCc1ccccc1OCC(O)CNC(C)C (configuration not stated)	none
Cc1cc(C(=O)COc2cccc([N+](=O)[O-])c2)c(C)n1C1CC1	hgDAF12 agonist 12.6
CCOC(=O)C1CCN(C(=O)c2ccc(OCC(=O)Nc3ccc(OCC)cc3)c(OC)c2)CC1	DAX1 inh-2 4.2
COc1ccccc1/C=C/C(=O)c1ccc(Cl)cc1	none
N#CCC(=O)N/N=C\c1ccccc1OC/C=C/c1ccccc1	DAX1 inh-1 4.3
COc1ccc(-c2oc3c(c2C(=O)OCCO)C(OCCCO)CCC3)cc1 (configuration not stated)	none (no result: DAX1 inh-2)
O=C(Cc1cn2ccsc2n1)NCc1ccccc1	hcDAF12 agonist 6.0
CCOc1ccc2nc(NC(=O)CN3C(=O)C4CCCCC4C3=O)sc2c1 (configuration not stated)	DAX1 inh-1 3.7
CCN(CC)C(=S)SCC(=O)c1c(C)[nH]c2ccccc12	none
O=C(COc1ccc(Cc2ccccc2)cc1)c1ccc(F)cc1	none
O=C(O)c1ccc(NC(=S)NC(=O)c2ccc3ccccc3c2)cc1	none
CC(=O)c1ccc(NC(=O)c2cc(Cl)sc2Cl)cc1	hgDAF12 agonist 12.4, ssDAF-12 act 1.4
O=C(Nc1ccc(Cl)c(Cl)c1)Nc1ccccc1C(=O)O	DAX1 inh-1 4.1
O=C(CCc1c[nH]c2ccccc12)N=Nc1c(O)[nH]c2ccccc12	none
O[C@H](COc1cccc(Br)c1)CN1CCC(C(O)(c2ccccc2)c2ccccc2)CC1	none (no result: DAX1 inh-2)
O=C(O)c1ccccc1N/N=C\c1ccnc2ccccc12	hcDAF12 agonist 6.4, hgDAF12 agonist 12
CC(=O)c1ccc(NC(=O)CC(C)S(=O)(=O)c2ccc3c(c2)CCN3C(C)=O)cc1 (configuration not stated)	DAX1 inh-1 4.1
COc1ccc(-n2c(Cc3cccs3)nnc2SCC(=O)Nc2cccc3ccccc23)cc1	none (no result: DAX1 inh-2)
O=C(CC1CCCC1)N[C@@H](Cc1cccnc1)C(=O)N1CCC[C@H]1C(=O)NCCc1ccccc1Cl	none (no result: DAX1 inh-2)
CCN(CC)C(=O)Oc1ccc2c(=O)c(-c3ccccc3)coc2c1	DAX1 inh-1 4.1, hgDAF12 agonist 11.5
COc1ccc(S[C@]2(C(=O)N3CCN(c4ncccn4)CC3)CC(=O)N(c3ccsc3)[C@@H]2c2ccc(OC)cc2)cc1	none (no result: DAX1 inh-2)
COC(=O)C(C)Oc1ccc2cc(-c3ccccc3)c(=O)oc2c1 (configuration not stated)	none
CC(C)(C)OC(=O)NCc1cc2c(cc1/C=C/S(=O)(=O)NCc1ccc(F)cc1)OCO2	none (no result: DAX1 inh-2)
